In PubChem BioAssay (NCI):
This is part of a sample that, as a whole, favours compounds with a hit. Of some 83,000 tested, about 20% had one in any assay.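 Plates (96-well) were seeded with cells, treated with compound at one concentration, and incubated for 48 hours before percent growth was determined.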 Unmarked numbers belong to inactive results. Active and inactive are the calls of the source. Rule for the calls: active = growth percent below 10; inactive = the rest.

Tested on: HCT-15 colon
Test: NCI-60 one-dose screen, 48 h (100 = growth as untreated, 0 = no growth, -100 = all killed)
Conditions: 10 µM unless noted

In order of falling growth:
1. N#Cc1nc(-c2ccccc2)oc1N1CC[C@@H](CO)C1  100%
2. C#Cc1nc(C2=C(C)C(OC(=O)CCC(=O)O)CC2)cs1 (centres undefined)  99.8%
3. COc1ccc(-c2nc3ccc(-c4nnc(SCC(=O)Nc5ccc(C(=O)/C=C/c6ccc(Cl)cc6)cc5)o4)cc3[nH]2)cc1OC  97.1%
4. CN(C)c1ccc(/C=C2\Cc3c(F)ccc(Br)c3C2=O)cc1  96.9%
5. C#Cc1nc(C2=C(C)C(=N\O)/C(=N/O)C2)cs1  94.5%
6. O=c1/c(=C\c2ccc(-c3ccccc3)o2)sc2nc(-c3ccccc3)nn12  91.8%
7. COc1cccc(OC)c1-c1nnn(C)c1C(=S)N1CCN(c2ccc([N+](=O)[O-])cc2Cl)CC1  89.6%
8. CN1C(=S)N(C)C2C1NN=C1SC(c3ccccc3)=CC(=O)N12 (centres undefined)  89.5%
9. O=C(CN1C(=O)/C(=C/c2ccccc2)SC1=S)N1CCOCC1  88.2%
10. COC(=O)C1CCCN(S(=O)(=O)/N=C2\NC(=O)NC2=C(Cl)Cl)C1 (centres undefined)  80.7%
11. Cn1c(SCC(=O)Nc2ccc(-c3nc4ccc([N+](=O)[O-])cc4[nH]3)cc2)nc2ccccc2c1=O  78.2%
12. O=C(CSc1nc2sc3c(c2c(=O)n1-c1ccc(Cl)cc1)CCCC3)N/N=C/c1ccc(F)cc1  73.9%
13. O=C(CN1CCOCC1)NNc1ncnc2ccccc12  70.8%
14. O=c1[nH]c2ccccc2cc1CSc1ccccc1Nc1nccc(-c2ccc(C(F)(F)F)cc2)n1  69.1%
15. CC(C)(C)OC(=O)N1C(=O)c2c(c3c4ccccc4[nH]c3c3ccc4ccccc4c23)C1=O  51.6%
16. O=C(c1ccc(O)cc1)C1[C@H](c2ccc(Cl)cc2)[C@@H](c2ccccc2)NC12C(=O)Nc1ccc(Cl)cc12 (some centres undefined)  28.9%
17. COC1CCN(Cc2ccc3c(NNC(=O)c4cnccn4)nc4cc(F)ccc4n23)C1 (centres undefined)  28.7%
18. CCCC(=O)NC(c1cccc(N(C)C)c1)c1cc(C)c2cccnc2c1O (centres undefined)  24.9%
19. CC(=O)Oc1ccccc1C(=O)Nc1cc(C(C)C)ccc1C  14%
20. Cc1[nH]nc2ncc(C#Cc3cncc(C(=O)Nc4ccc(CN5CCN(C)CC5)c(C(F)(F)F)c4)c3)cc12  12.5%
21. COc1ccc(/C=N/NC(=O)c2[nH]c3ccc(Br)cc3c2-c2ccccc2)s1  12%

CN(C)S(=O)(=O)c1oc(-c2ccccc2)nc1C#N was tested, and the growth was -11.6% (active).
In the case of Clc1ccc2c(NCCCN3CCOCC3)c3oc4ccc(Cl)cc4c3nc2c1, the growth is reported as 4.4% (active).
For CC(=O)Oc1ccccc1C(=O)Nc1ccc(C(=O)/C=C/c2ccncc2)cc1, the growth was -23.9% (active).
